The results in this text go back to PubChem BioAssay (NCATS).

Several values for one entry are separate records, joined by “and”; a condition that tells them apart may be missing. Equal entries are not always repeated. Inconclusive results are not listed. Activity calls are given as the source filed them. The call rests on the fitted dose curve; in most records, active means well fitted curve in the direction sought with a large enough effect; inconclusive means small, poorly fitted or top-dose-only effect, or another doubt; inactive means no such curve, though single readings can be large; an effect the other way counts as inactive or inconclusive.

The nature of test [1]: Cell Viability - LYMP2-009 (AID 968). Further: nearly all actives have a fitted effect of over 55% in size.
Test [2] in a line: Cell Viability - LYMP2-011 (AID 969). Further: nearly all actives have a fitted effect of over 60% in size. The essentials: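 2500 cells/well in complete medium, compound-treated 24 h at 37 C. Viability read as intracellular ATP by CellTiter-Glo luminescence after 30 min at room temperature. AC50 from Hill fits of qHTS concentration-response data.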
A short description of test [3]: Cell Viability - LYMP2-013 (AID 970). Further: nearly all actives have a fitted effect of over 55% in size. The essentials: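 Human lymphoblastoid LYMP2-013 cells, 2500/well, treated 24 h at 37 C in complete medium; viability as intracellular ATP by CellTiter-Glo luminescence after 30 min. AC50 from Hill fits of qHTS concentration-response.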
Test [4] is described as follows: Cell Viability - LYMP2-015 (AID 971). Further: nearly all actives have a fitted effect of over 55% in size. The essentials: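 LYMP2-015 human lymphoblastoid cells (2500/well) in complete medium, compound-treated 24 h at 37 C; viability read as cellular ATP by CellTiter-Glo luminescence after 30 min at room temperature. AC50 from Hill-equation fits of qHTS concentration-response data.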
Test [5] is described as follows: Cell Viability - LYMP2-017 (AID 972). Further: nearly all actives have a fitted effect of over 55% in size. A digest of the protocol: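 LYMP2-017 human lymphoblastoid cells (2500/well) settled 5 hr at 37 C, then exposed to compound 24 hr at 37 C in complete medium. Viability taken as intracellular ATP by CellTiter-Glo luminescence after 30 min at RT; AC50 from Hill fits.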
The nature of test [6]: Cell Viability - LYMP2-019 (AID 973). Further: nearly all actives have a fitted effect of over 55% in size. The essentials:
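Human lymphoblastoid LYMP2-019 cells (2500/well) preincubated 5 h at 37 C, then treated 24 h at 37 C in complete medium. Viability by CellTiter-Glo ATP luminescence after 30 min at room temperature; AC50 from Hill fits.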

A short description of test [7]: Cell Viability - LYMP2-021 (AID 974). The essentials:
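Human lymphoblastoid LYMP2-021 cells, 2500/well in complete medium, treated 24 hours at 37 C. Intracellular ATP by CellTiter-Glo luminescence (30 min, RT); AC50 from Hill fits of concentration-response.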

Test [8] in a line: Cell Viability - LYMP2-023 (AID 975). Further: nearly all actives have a fitted effect of over 55% in size. The essentials:
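LYMP2-023 human lymphoblastoid cells, 2500/well, preincubated 5 hr at 37 C, then compound-treated 24 hr at 37 C in complete medium. CellTiter-Glo luminescence (ATP) after 30 min at room temperature; AC50 from Hill-equation fits; tetraoctylammonium bromide positive control.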

The nature of test [9]: Cell Viability - LYMP2-025 (AID 976). The essentials:
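Human lymphoblastoid LYMP2-025 cells, 2500/well, exposed 24 h at 37 C in complete medium in 1536-well qHTS. Viability as cellular ATP by CellTiter-Glo luminescence; AC50 from Hill fits of concentration-response data.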

Test [10] is described as follows: Cell Viability - LYMP2-002 (AID 977).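 Further: compound exposure lasted 24 h at 37 °C.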 A digest of the protocol:
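Human lymphoblastoid LYMP2-002 cells, 2500 per well, exposed to compounds for 24 h at 37 C in complete medium; viability read as intracellular ATP by CellTiter-Glo luminescence, AC50 from Hill fits.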

A short description of test [11]: Cell Viability - LYMP2-006 (AID 978). Further: nearly all actives have a fitted effect of over 60% in size. A digest of the protocol: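 Concentration-dependent loss of intracellular ATP in a human lymphoblastoid line after 24 hr treatment at 37 C was measured by CellTiter-Glo luminescence, with AC50 values obtained from standard Hill-equation modelling.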
A short description of test [12]: Cell Viability - LYMP2-007 (AID 979).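 Further: cells exposed to compound for 24 h before reading; nearly all actives have a fitted effect of over 60% in size.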 A digest of the protocol: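 Human lymphoblastoid LYMP2-007 cells (2500/well) preincubated 5 h at 37 C, then treated 24 h at 37 C in complete medium. Viability by CellTiter-Glo ATP luminescence after 30 min at room temperature; AC50 from Hill fits.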
Test [13] can be described thus: Cell Viability - LYMP2-008 (AID 980). Further: nearly all actives have a fitted effect of over 60% in size. The essentials: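 LYMP2-008 lymphoblastoid cells (2500/well) plated 5 h, then treated 24 h at 37 C in complete medium. Viability read as intracellular ATP by CellTiter-Glo luminescence after 30 min at room temperature; AC50 from Hill fits.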
Test [14] is described as follows: Cell Viability - LYMP2-010 (AID 981). Further: nearly all actives have a fitted effect of over 55% in size. A digest of the protocol: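 Human lymphoblastoid LYMP2-010 cells (2500/well) treated 24 h at 37 C in complete medium; viability read as intracellular ATP by CellTiter-Glo luminescence. AC50 from Hill fits of concentration-response data; tetraoctylammonium bromide positive control.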
Test [15] in a line: Cell Viability - LYMP2-012 (AID 982).
Test [16] is described as follows: Cell Viability - LYMP2-014 (AID 983). Further: nearly all actives have a fitted effect of over 50% in size. A digest of the protocol: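 LYMP2-014 human lymphoblastoid cells, 2500/well, treated 24 h at 37 C in complete medium; viability by CellTiter-Glo ATP luminescence after 30 min at room temperature. AC50 from Hill fits of qHTS concentration-response; tetraoctylammonium bromide positive control.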
A short description of test [17]: Cell Viability - LYMP2-016 (AID 984). Further: nearly all actives have a fitted effect of over 55% in size. The essentials: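 Acute toxicity in a Coriell human lymphoblastoid line is scored as loss of intracellular ATP over 24 h of treatment in complete medium. CellTiter-Glo signal is fitted across concentrations with the Hill equation to give AC50.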
Test [18] in a line: Cell Viability - LYMP2-018 (AID 985).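 Further: compound exposure lasted 24 hr at 37 °C; nearly all actives have a fitted effect of over 50% in size.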 The essentials:
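Human lymphoblastoid LYMP2-018 cells, 2500/well, settled 5 hr at 37 C then exposed to compound 24 hr at 37 C; intracellular ATP measured by CellTiter-Glo luminescence. AC50 from Hill-equation concentration-response fits.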

Test [19] in a line: Cell Viability - LYMP2-020 (AID 986). Further: nearly all actives have a fitted effect of over 55% in size. The essentials:
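Human lymphoblastoid LYMP2-020 cells (2500/well) preincubated 5 h at 37 C, then treated 24 h at 37 C. Viability measured as intracellular ATP by CellTiter-Glo luminescence after 30 min at room temperature; AC50 from Hill fits.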

Test [20] is described as follows: Cell Viability - LYMP2-005 (AID 967). The essentials:
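qHTS viability screen in LYMP2-005 cells: 24 h at 37 C with compound, ATP luminescence via CellTiter-Glo, AC50 from Hill curves.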
Potency means the concentration at half of the fitted maximal effect.

`CCCCCCCCCCCC[N+](C)(C)CCOc1ccccc1`: the Potency in [1] is 31.6 µM (active); in test [2] it was 39.8 µM (active); in test [3] it was 31.6 µM (active); in [4], 31.6 µM (active); in [5], 39.8 µM (active); in [6], 39.8 µM (active). The Potency is 39.8 µM (active) in test [7]; 50.1 µM (active) in test [8]; 50.1 µM (active) in [9]; 50.1 µM (active) in test [10]; 20 µM (active) in test [11]; 25.1 µM (active) in test [12]. Further, the Potency was 25.1 µM (active) in test [13]; 39.8 µM (active) in test [14]; 39.8 µM (active) in test [15]; 39.8 µM (active) in test [16]; 31.6 µM (active) in [17]; 39.8 µM (active) in test [18]. The Potency in test [19] was 39.8 µM (active).

With `COP(=O)(OC)OC=C(Cl)Cl`, the Potency entry in test [20], in [1], in test [2], in test [3], in test [4] and in test [5] was “inactive” throughout. The Potency entry in [6], in test [7], in test [8], in test [9], in [10] and in [11] was “inactive” throughout. Moreover, the Potency result in test [12], in [13], in test [14], in test [15], in test [16] and in test [17] was “inactive” throughout. The Potency entry in [18] and in test [19] was “inactive” in each case.

In the case of `CNC(=O)Oc1cccc2ccccc12`, the Potency result in test [20], in test [1], in test [2], in test [3], in [4] and in test [5] was “inactive” each time. The Potency result in [6], in test [7], in [8], in test [9], in test [10] and in test [11] was “inactive” in each case. For the same molecule, the Potency result in [12], in test [13], in [14], in test [15], in test [16] and in test [17] was “inactive” each time. The Potency entry in test [18] and in test [19] was “inactive” in each case.

As for `COC(=O)C1=C(C)NC(C)=C(C(=O)OC)C1c1ccccc1[N+](=O)[O-]`, the Potency in test [5] is 50.1 µM (active); in [6], 79.4 µM (active); in test [12], 39.8 µM (active); in test [14], 39.8 µM (active).

On to `Oc1c(Br)cc(Br)cc1Br`, for which the Potency result in test [20], in test [1], in [2], in test [3], in test [4] and in test [5] was “inactive” each time. The Potency entry in test [6], in test [7], in [8], in test [9], in test [10] and in test [11] was “inactive” each time. The Potency result in [12], in test [13], in [14], in test [15], in test [16] and in test [17] was “inactive” throughout. Also, the Potency result in test [18] and in [19] was “inactive” each time.

With `Oc1ccc(Cl)cc1Cc1cc(Cl)ccc1O`, in test [19], the Potency is 39.8 µM (active).

Consider `O=C(CCl)c1ccc(Cl)cc1Cl`, for which the Potency in test [20] was 10 µM (active); in test [1], 6.31 µM (active); in [2], 6.31 µM (active); in [3], 7.94 µM (active); in [4], 5.01 µM (active); in test [5], 3.16 µM (active). The Potency was 7.94 µM (active) in [6]; 3.98 µM (active) in [7]; 6.31 µM (active) in test [8]; 7.94 µM (active) in test [9]; 7.94 µM (active) in test [10]; 7.94 µM (active) in test [11]. The Potency in test [12] was 5.01 µM (active); in test [13], 7.94 µM (active); in [14], 2.51 µM (active); in test [15], 3.16 µM (active); in test [16], 5.01 µM (active); in test [17], 5.01 µM (active). Also, the figures for the Potency in [18] and in test [19] were 3.16 µM (active) and 5.01 µM (active), respectively.

As for `CC[n+]1c(-c2ccccc2)c2cc(N)ccc2c2ccc(N)cc21`, the Potency is 6.31 µM (active) in test [20]; 15.8 µM (active) in test [1]; 12.6 µM (active) in test [2]; 15.8 µM (active) in test [3]; 15.8 µM (active) in test [4]; 15.8 µM (active) in [5]. Also, the Potency in test [6] is 12.6 µM (active); in test [7], 20 µM (active); in [8], 15.8 µM (active); in [9] it was 15.8 µM (active); in test [10], 15.8 µM (active); in test [11], 10 µM (active). Also, the Potency is 12.6 µM (active) in test [12]; 10 µM (active) in test [13]; 12.6 µM (active) in test [14]; 7.94 µM (active) in test [15]; 10 µM (active) in [16]; 15.8 µM (active) in test [17]. Also, the Potency in [18] is 10 µM (active); in [19], 15.8 µM (active).

On to `CN(C)C(=S)SSC(=S)N(C)C`, for which the Potency in [20] was 0.501 µM (active); in [1] it was 0.199 µM (active); in test [2], 0.316 µM (active); in [3], 0.398 µM (active); in test [4], 0.251 µM (active); in [5], 0.199 µM (active). The Potency in test [6] is 0.199 µM (active); in [7] it was 0.501 µM (active); in [8] it was 0.316 µM (active); in test [9], 0.251 µM (active); in [10], 0.316 µM (active); in [11], 0.251 µM (active). The Potency in [12] was 0.316 µM (active); in test [13] it was 0.251 µM (active); in [14], 0.251 µM (active); in test [15] it was 0.199 µM (active); in test [16] it was 0.199 µM (active); in [17], 0.316 µM (active). Further, the Potency in [18] is 0.199 µM (active); in test [19], 0.398 µM (active).

As to `Oc1ccc(Cl)cc1Sc1cc(Cl)ccc1O`, the Potency is 39.8 µM (active) in [1]; 39.8 µM (active) in test [6]; 39.8 µM (active) in test [7]; 39.8 µM (active) in test [12]; 39.8 µM (active) in test [14]; 31.6 µM (active) in test [15]. In addition, the Potency in test [18] and in test [19] was 39.8 µM (active) throughout.

Take `C[C@@H]1C[C@@H]([C@H](O)CC2CC(=O)NC(=O)C2)C(=O)[C@@H](C)C1`: the Potency is 2 µM (active) in test [3]; 2 µM (active) and 1 µM (active) in test [4]; 1.58 µM (active) in test [5]; 2.51 µM (active) in test [11]; 1 µM (active) in test [14]; 631 nM (active) and 794 nM (active) in [15]. Also, the Potency is 1 µM (active) in [18] and 0.794 µM (active) in test [19].
